Data on 93 compounds can be found in PubChem BioAssay AID360 (National Center for Advancing Translational Sciences (NCATS), 2006).

The structures appear in SMILES notation. In all, about 48,000 compounds went through this assay and about 550 (1.1%) were called active. Inconclusive results (about 4%) are left out. What follows is part of a selection rich in actives, with near analogues and random picks from the rest. Unmarked numbers belong to inactive results. Cut-off read from the data, not from the text of the source: active = potency below about 15 µM; inconclusive = mostly about 16 µM to 33 µM; inactive = weaker than that.
Potency is the fitted concentration of half-maximal effect.

Lysosomal acid glucosylceramidase (Homo sapiens), sequence (P04062 whole entry, looked up): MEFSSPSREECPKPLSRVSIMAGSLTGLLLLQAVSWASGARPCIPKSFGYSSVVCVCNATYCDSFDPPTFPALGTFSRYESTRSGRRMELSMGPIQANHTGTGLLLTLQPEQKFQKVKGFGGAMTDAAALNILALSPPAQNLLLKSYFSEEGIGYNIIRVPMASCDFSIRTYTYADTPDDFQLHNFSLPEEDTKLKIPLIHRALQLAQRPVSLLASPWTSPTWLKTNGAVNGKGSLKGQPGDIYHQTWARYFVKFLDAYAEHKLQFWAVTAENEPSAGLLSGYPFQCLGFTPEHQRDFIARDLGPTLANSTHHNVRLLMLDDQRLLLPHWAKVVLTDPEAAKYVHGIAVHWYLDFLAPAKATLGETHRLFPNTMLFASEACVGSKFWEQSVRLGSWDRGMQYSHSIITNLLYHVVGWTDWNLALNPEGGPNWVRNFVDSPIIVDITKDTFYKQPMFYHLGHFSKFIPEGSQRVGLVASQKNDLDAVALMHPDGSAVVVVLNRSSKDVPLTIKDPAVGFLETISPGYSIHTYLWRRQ

The target of the assay is Lysosomal acid glucosylceramidase (Homo sapiens) (UniProt P04062). In words: Glucocerebrosidase.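 Note: the screen sought inhibitors.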 As to conditions: purified enzyme, resorufin glucoside fluorescence (screen aimed at inhibitors), 20 min. The procedure, abridged:
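Wild-type enzyme at 0.2 nM final in 50mM citric acid/KH2PO4, 10mM sodium taurocholate, 0.01% tween-20, pH 5.9, with resorufin beta-D-glucopyranoside at 30 uM final. Compounds titrated, 20 min at RT, red fluorescence read; AC50 from titration.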
Turning to `COc1ccc(S(=O)(=O)N2CCCC2)c(C)c1C`, the Potency was > 76.9 µM.
Next, `Cn1c(=O)n(C)c(=O)n(CC(=O)N2CCCCC2)c1=O`: > 76.9 µM; `Cc1cc(C(=O)COC(=O)CCCN2C(=O)c3ccccc3C2=O)c(C)n1C`: > 76.9 µM.
Turning to `COC(=O)c1ccc(C2C3=C(Nc4nnnn42)c2ccccc2OC3)cc1` (stereo not drawn), the Potency was 8.19 µM (active).
As for `COC(=O)c1c(NC(=O)CSc2nc3c(c(=O)n(C)c(=O)n3C)n2C(C)C)sc(C)c1C`, the Potency was > 76.9 µM.
Regarding `COC(=O)c1ccccc1NC(=O)CSc1ccccn1`, the Potency was > 76.9 µM.
Then `CCOC(=O)CSc1nnc(NC(=O)c2cccc(S(=O)(=O)N3CCCC3)c2)s1`, with > 76.9 µM; and `Cc1ccc(OCC(=O)Nc2ccc(-c3nc4ncccc4o3)cc2)cc1`, with > 76.9 µM.
Turning to `O=C(Nc1ccon1)c1cccc(Cl)c1`, the Potency was > 76.9 µM.
Next, `CCOC(=O)CSc1nnc(-c2ccco2)n1C`: > 76.9 µM.
Then `CC1CCN(C(=O)Cn2cc(C(=O)c3ccco3)c3ccccc32)CC1`, with 12.7 µM (active); and `CCn1nnc(NC(=O)c2cc(Cl)c(OC)c(Cl)c2)n1`, with > 76.9 µM; and `CCOc1ccc(NC(=O)Nc2cc(C)on2)cc1`, with > 76.9 µM.
For `O=C(Nc1ccccc1C(F)(F)F)c1cc(-c2ccc(O)cc2)on1`, the Potency is 13.4 µM (active).
Then `COc1ccc(N2CCN(CCNC(=O)CCN3C(=O)COc4ccccc43)CC2)cc1`, with > 76.9 µM; and `Cc1ccc(-n2c(N)c(C(=O)N3CCOCC3)sc2=S)c(C)c1`, with > 76.9 µM.
`Cc1ccc(NC(=O)Cn2nc(C)c3ccccc3c2=O)c(C)c1`: the Potency is > 76.9 µM.
Then `C=CCn1c(SCc2cc(C(=O)OC)c(C)o2)nnc1-c1ccncc1`, with > 76.9 µM; and `Cc1nc2nc(COc3ccccc3)[nH]n2c(=O)c1C`, with > 76.9 µM.
In the case of `Cc1ccc(S(=O)(=O)N2CCOCC2)cc1C(=O)NCc1ccc(F)cc1`, the Potency is > 76.9 µM.
In the case of `CCOC(=O)c1c(C)nc(-c2ccccc2)nc1NC(=O)C(C)C`, the Potency was > 76.9 µM.
As to `O=C(CSc1n[nH]c(-c2cccnc2)n1)Nc1ccnc2ccccc12`, the Potency is > 76.9 µM.
Take `CCCC(=O)Nc1ccc(C(=O)NCCCn2ccnc2)cc1`: the Potency was 6.73 µM (active).
Then `CCOC(=O)c1sc(N(Cc2ccccc2)C(=O)CN2C(=O)CN(C)C2=O)nc1C`, with > 76.9 µM.
Next, `CCOC(=O)c1sc(NC(=S)n2cc(C)cn2)c(C(=O)OCC)c1C`: > 76.9 µM; `COC(=O)Cc1c(C)c2ccc(OCC(=O)NCc3ccc4c(c3)OCO4)cc2oc1=O`: > 76.9 µM; `CCOc1cc(C2C(C(=O)OC)=CN(C3CCCC3)C=C2C(=O)OC)cc(Br)c1O`: 6.06 µM (active).
Next, `CCN(CC)S(=O)(=O)N1CCC(C(=O)NC(C)CCc2ccccc2)CC1` (stereo not drawn): > 76.9 µM; `COc1ccc(-c2ccc(-c3noc(-c4ccncc4)n3)c(OC)n2)cc1`: > 76.9 µM; `COc1ccc(C(CNC(=O)c2cccnc2SC)N2CCOCC2)cc1` (stereo not drawn): 15 µM (active).
On to `CCOC(=O)c1c(C)[nH]c(C(=O)NCc2ccccc2OC)c1C`, for which the Potency was > 76.9 µM.
Consider `Cc1ccc(C)c(NS(=O)(=O)c2cc(Br)cnc2N)c1`, for which the Potency is 15.2 µM (active).
In the case of `COc1ccc(OC)c(NC(=O)CSc2nc3cccnc3n2C)c1`, the Potency is > 76.9 µM.
Next, `CCOC(=O)CNC(=O)CSc1nnc(COc2ccc(Cl)cc2)n1CC`: > 76.9 µM; `COc1ccc(C2N=C(N)N=C(N)N2c2ccccc2)cc1OC` (stereo not drawn): > 76.9 µM; `CCCCC(=O)Nc1ccc(C(=O)NCCCn2ccnc2)cc1`: 5.11 µM (active).
Next, `CCn1c(SCC(=O)Nc2cc(C)c(Cl)cc2OC)nnc1-c1ccco1`: > 76.9 µM.
Then `CCn1c(SCC(=O)c2ccc(Cl)s2)nnc1-c1cccs1`, with > 76.9 µM; and `CSc1ncccc1C(=O)OCC(=O)N1CCOCC1`, with > 76.9 µM.
Regarding `O=C(O)CCC(=O)N(Cc1cccs1)Cc1cccs1`, the Potency was > 76.9 µM.
Next, `O=C(O)c1ccc(-n2cccc2)cc1O`: > 76.9 µM; `COc1ccc(-n2nnnc2SCC(=O)c2ccc(OC)c(OC)c2)cc1`: > 76.9 µM.
Next, `CC1CCCCN1CC(=O)NCc1ccc2c(c1)OCO2` (stereo not drawn): > 76.9 µM; `CCCc1nnc(NC(=O)CN2C(=O)c3ccccc3S2(=O)=O)s1`: > 76.9 µM.
With `O=C(C1=C(O)C(=O)N(Cc2ccccc2)C1c1cccnc1)c1ccco1` (stereo not drawn), the Potency is > 76.9 µM.
For the compound `CC(Oc1ccc(Cl)cc1)C(=O)Nc1ncccn1` (stereo not drawn), the Potency was > 76.9 µM.
`CCOc1ccccc1C1C(C(=O)OC)=CN(C)C=C1C(=O)OC`: the Potency was > 76.9 µM.
In the case of `CC(C)(C)NC(=O)Cn1nnc(-c2ccccc2Cl)n1`, the Potency is 15.2 µM (active).
Take `CC1(C)Oc2ccc(C(=O)N3CCOCC3)cc2N(CC(=O)Nc2ccccc2)C1=O`: the Potency is > 76.9 µM.
Then `COc1ccccc1OCCC(=O)OCC(=O)NC(=O)NC(C)(C)C`, with > 76.9 µM; and `Cc1nc(SCC(=O)Nc2cc(C)on2)c2c3c(sc2n1)CCCC3`, with 15.3 µM (active); and `COc1ccc(-n2c(C)nc3c(cnn3-c3ccccc3)c2=O)cc1`, with > 76.9 µM.
Regarding `CCOc1ccc(NC(=O)Nc2ccc(N(C)C(C)=O)cc2)cc1`, the Potency was > 76.9 µM.
Then `Cc1cc(C)nc(NC(=O)Nc2ccccc2C(F)(F)F)n1`, with > 76.9 µM; and `Cc1cccc(NC(=O)COc2ccccc2C)n1`, with > 76.9 µM.
Next, `CCOc1ccccc1C(=O)NCCCn1ccnc1`: > 76.9 µM; `Cc1cccc(NC(=O)C2CCCN2S(=O)(=O)c2ccc(F)cc2)c1C` (stereo not drawn): > 76.9 µM.
Next, `CCC(=O)Nc1ccc(C(=O)CSc2nnc(CNc3ccc(Cl)cc3)o2)cc1OC`: > 76.9 µM; `Cn1c(SCC(=O)Nc2cccc(NC(=O)c3cccs3)c2)nnc1-c1ccncc1`: > 76.9 µM.
As for `O=C(CSc1nnc(-c2cnccn2)n1Cc1ccco1)c1ccc(Cl)c(Cl)c1`, the Potency was > 76.9 µM.
Then `CCOc1ccc(NC(=O)N2CC=C(n3c(=O)[nH]c4ccccc43)CC2)cc1`, with > 76.9 µM; and `COc1cccc2cc(C(C)N(CCCN3CCOCC3)C(=O)Nc3ccc(Cl)cc3)oc12` (stereo not drawn), with 9.17 µM (active); and `O=C(O)CCC(=O)N(Cc1ccco1)c1nc(-c2ccccc2)cs1`, with > 76.9 µM.
Next, `CNC(=O)c1nnn(-c2ccccc2)c1C(=O)NC`: > 76.9 µM.
With `O=c1[nH]nc(Cc2ccccn2)c2ccccc12`, the Potency was > 76.9 µM.
On to `Cc1ccc(S(=O)(=O)N(C)CC(=O)N2CCc3ccccc32)cc1`, for which the Potency was > 76.9 µM.
Next, `Cc1ccc(S(=O)(=O)N2CCC(C(=O)N[C@@H](C)C(=O)NCc3ccccc3)CC2)cc1`: > 76.9 µM; `Cc1ccc(NC(=O)NCC(c2cccnc2)N2CCOCC2)cc1` (stereo not drawn): > 76.9 µM.
Then `COc1ccc(N2CCN(C(=O)CSc3nnc4ncccn34)CC2)cc1`, with > 76.9 µM; and `O=C(Nc1cnccn1)c1cccnc1`, with > 76.9 µM.
Next, `Cc1ccccc1OCC(=O)Nc1ccc(N2CCN(C(=O)C(C)C)CC2)c(Cl)c1`: 2.17 µM (active); `O=c1c2cc3c(=O)n(CC4CCCO4)c(=O)c3cc2c(=O)n1CC1CCCO1` (stereo not drawn): > 76.9 µM.
For the compound `Cc1cc(-n2nc(C)cc2C)n2ncc(-c3ccccc3)c2n1`, the Potency is > 76.9 µM.
Take `CC(=O)N1CCC(C(=O)Nc2nc(-c3ccccc3)ns2)CC1`: the Potency is 7.19 µM (active).
Then `Cc1ccc(S(=O)(=O)N2CCN(C(=O)CCC(=O)NC3CCCc4ccccc43)CC2)cc1` (stereo not drawn), with > 76.9 µM; and `Cc1ccc2nc(S(=O)(=O)O)[nH]c2c1`, with > 76.9 µM.
Next, `CCc1nnc(NS(=O)(=O)c2ccc(NS(=O)(=O)c3ccccc3)cc2)s1`: > 76.9 µM; `Cc1cc(C)c2c(n1)nn1c(N3CCOCC3)cc(C)nc21`: > 76.9 µM.
Then `O=S(=O)(Nc1ccccc1N1CCOCC1)c1ccc(Cl)s1`, with > 76.9 µM; and `O=C(Nc1cccc(NC(=O)N2CCN(c3ccccc3)CC2)c1)N1CCN(c2ccccc2)CC1`, with > 76.9 µM; and `Fc1ccc(OCc2nn3c(Cn4nnc5ccccc54)nnc3s2)cc1`, with > 76.9 µM.
For `CCOC(=O)Cc1c(C)nc2c(C#N)c(C)nn2c1C`, the Potency was > 76.9 µM.
Next, `COc1cccc(NC(=O)CN(C)S(=O)(=O)c2ccc(C)cc2)c1`: > 76.9 µM; `COc1ccc2nc(NC3=NCN(CC4CCCO4)CN3)nc(C)c2c1` (stereo not drawn): > 76.9 µM; `CCOc1ccc(CNC(=O)C2CCC(=O)N2C2CCCC2)cc1OC` (stereo not drawn): > 76.9 µM.
Then `CCc1ccccc1N(CC(=O)N1CCN(c2ccccc2F)CC1)S(C)(=O)=O`, with > 76.9 µM.
Regarding `CCc1c(C)nc(N)n2c(SCC(=O)N3CCN(c4ccccc4)CC3)nnc12`, the Potency is > 76.9 µM.
For `CCOc1cc(N2CCOCC2)c(OCC)cc1NC(=O)COc1cccc2cccnc12`, the Potency is > 76.9 µM.
Then `CCN(CC)C(=O)CCC(=O)Nc1ccc(C(=O)OC)cc1`, with > 76.9 µM; and `O=C(Cn1c(-c2ccc(Cl)cc2)noc1=O)N1CCN(c2ccccc2F)CC1`, with > 76.9 µM; and `CC(=O)N1CSCC1C(=O)O` (stereo not drawn), with > 76.9 µM.
Next, `O=C(c1ccccc1-c1ccccc1)N1CCOCC1`: > 76.9 µM; `COC(=O)c1cc(NC(=O)CN2CCC(C(N)=O)(N3CCCCC3)CC2)cc(C(=O)OC)c1`: > 76.9 µM.
